Compound activity (PubChem)
Rows were chosen to be rich in hits. Some 7.3% of all compounds tested hit in one or more screens of this group.
FLuc modulator: inhibits or activates purified firefly luciferase, miR-21 counter-screen; P08659; purified FLuc, Km substrates, luminescence inhibition; Potency, µM (doses to about 57.5 µM), usual class: inhibitors; hit rate 6.9% among 360,000; AID 588342; also: nearly all actives have a fitted effect of over 55% in size
Target sequence (P08659 whole entry, looked up): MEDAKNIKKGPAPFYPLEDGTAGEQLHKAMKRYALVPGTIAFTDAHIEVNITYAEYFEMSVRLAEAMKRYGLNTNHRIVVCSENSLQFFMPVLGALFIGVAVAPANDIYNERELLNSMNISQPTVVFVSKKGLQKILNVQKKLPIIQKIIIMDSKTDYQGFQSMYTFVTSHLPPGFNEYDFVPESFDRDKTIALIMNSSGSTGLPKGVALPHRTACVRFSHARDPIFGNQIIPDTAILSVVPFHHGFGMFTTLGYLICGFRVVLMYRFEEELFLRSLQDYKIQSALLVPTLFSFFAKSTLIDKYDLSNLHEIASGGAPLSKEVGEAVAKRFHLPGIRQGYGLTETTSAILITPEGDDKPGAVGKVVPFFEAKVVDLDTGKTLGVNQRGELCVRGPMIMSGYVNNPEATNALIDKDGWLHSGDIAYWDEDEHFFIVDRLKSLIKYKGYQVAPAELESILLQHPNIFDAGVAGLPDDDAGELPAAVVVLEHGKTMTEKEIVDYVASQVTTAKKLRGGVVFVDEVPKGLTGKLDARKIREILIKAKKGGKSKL
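Purified P. pyralis luciferase (10nM final) with 10uM D-luciferin and 10uM ATP (Km levels) in 50mM Tris acetate pH 7.5, 10mM Mg acetate, 0.01% Tween-20, 0.05% BSA; qHTS 6-point titration, ~60 µM downward; luminescence read.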
KinaseGlo FLuc: counter-screen: inhibitors of Kinase-Glo firefly luciferase; Q27757; Kinase-Glo luciferase, ATP luminescence, 8 min; Potency, µM (doses to about 38.3 µM), hits mostly inhibitors; hit rate 0.28% among 200,000; AID 1379; also: nearly all actives have a fitted effect of over 60% in size
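Substrate mix (final 50 mM imidazole pH 7.2, 50 mM KCl, 7 mM MgCl2, 10 uM ATP, 0.01% Tween 20, 0.05% BSA) plus pin-tool compound, then Kinase-Glo detection mix; 8 min ambient, luminescence read.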
NPC1 promoter act: NPC1 promoter activation; hit rate 2.4% among 320,000; Potency, µM (top dose mostly 9.22 µM), hits mostly activators; Huh7 NPC1 promoter luciferase reporter, 24 h; AID 485313; also: nearly all actives have a fitted effect of over 60% in size
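Huh7 reporter cells (NPC1 promoter driving luciferase) are dosed with compound for 24 h at 37 °C, 5% CO2; luciferase detection reagent is then added and luminescence measured after 10 min at ambient temperature.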
ELG1 genotoxic: inducers of genotoxicity in HEK293T ELG1-luciferase cells; HEK293T ELG1-luciferase reporter, luminescence, 16 h; hit rate 1.3% among 330,000; Potency, µM (highest dose often 46 µM), actives largely listed as activators; also: nearly all actives have a fitted effect of over 60% in size
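Cells (2,000/well) expressing the ELG1-luciferase fusion are dosed by pin tool and kept 16 hr at 37 °C, 5% CO2. Signal comes from ONE-Glo luciferase reagent after 30 min at room temperature.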
Rab9 promoter act: activates the Rab9 promoter; Huh7 Rab9 promoter-luciferase reporter, luminescence, 24 h; Potency, µM (top dose mostly 9.22 µM), usual class: activators; hit rate 2.8% among 320,000; also: nearly all actives have a fitted effect of over 60% in size
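Huh7 reporter line, Rab9 promoter upstream of luciferase. Compound exposure 24 h at 37 °C in reduced-serum medium with 10% FBS. Read-out: luminescence.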
SMN2 splice enh: increases expression of the SMN2 splice variant. hit rate 2.8% among 210,000. AID 1458. Potency, µM (titrated, usually from 46.1 µM), usual class: activators. HEK293 SMN2-luciferase splicing reporter, luminescence, 30-36 h; also: nearly all actives have a fitted effect of over 55% in size
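HEK293 cells carry an SMN2 […]–luciferase reporter in which exon 7 inclusion puts luciferase in frame. Cells were plated 10-12 h before compound addition, then incubated 30-36 h at 37C. ONE-Glo luminescence was read; sodium butyrate at 4.5 mM final served as control.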
Numbers stand for hits; . = inactive; ? = inconclusive; / = no result given; [ ] = another dose, or the depositor's remark. Calls follow the shape of the dose curve; as a rule, active = well fitted curve in the direction sought with a large enough effect; inconclusive = small, poorly fitted or top-dose-only effect, or another doubt; inactive = no such curve, though single readings can be large; an effect the other way counts as inactive or inconclusive.

SMILES	FLuc modulator	KinaseGlo FLuc	NPC1 promoter act	ELG1 genotoxic	Rab9 promoter act	SMN2 splice enh
FC(F)(F)c1ccc(-c2noc(-c3ccccc3)c2I)cc1	/	.	/	/	/	/
COC(=O)N/N=C/c1ccccc1	.	.	.	.	.	.
O=C1/C(=C/c2ccco2)CCc2ccccc21	2.1µM	?	4µM	7.3µM	?	?
CC(C)c1ccc(C(=O)NCc2ccc(Cl)cc2)cc1	?	.	.	.	?	16µM
COc1ccc(/C=C/C(=O)c2ccncc2)c2ccccc12	?	.	.	.	.	.
COc1cccc(/C=N/N2CCN(c3ccccc3OC)CC2)c1	12µM	.	?	16.4µM	3.16µM	12.6µM
O=C(Nc1ccccc1NC(=O)c1ccc(F)cc1)c1ccc(F)cc1	.	/	.	.	.	/
CCc1ccc(-n2nc(C)c3c(C)cc(=O)n(CC(=O)Nc4ccc(OC)c(OC)c4)c32)cc1	.	/	/	/	/	/
COS(C)(=O)=O	/	.	/	/	/	.
COc1ccc(-c2noc(-c3ccc(Cl)cc3[N+](=O)[O-])n2)cc1OC	4.3µM	.	?	.	4µM	25µM
O=C(NNc1c2ccccc2nc2ccccc12)c1ccccc1Cl	.	/	.	.	.	/
COc1ccc(Nc2cc(Nc3ccccc3)ncn2)cc1	?	/	2µM	?	2µM	/
CN(C)C(=O)[C@H]1C[C@H]1[C@@H](O)[C@H](CO)NC(=O)[C@H](COCc1ccccc1)NC(=O)OC(C)(C)C	.	/	.	.	3.2µM	/
CC(C)(C)c1ccc(OCCC(=O)NNC(=O)c2ccccc2)cc1	.	/	.	.	.	/
O[C@@H]1[C@@H]2c3cc4c(cc3CN3CCC(=C[C@@H]1O)[C@H]23)OCO4	/	.	/	/	/	.
Cc1nc2cc(-c3ccccc3)ccc2o1	12µM	.	.	.	.	.
Cc1ccc(-c2cc3onc(-c4ccccc4)c3c(=O)n2C)cc1	0.135µM	/	?	?	?	/
CNC(=O)CN1C(=O)COc2ccc(S(=O)(=O)N3CCC(C)CC3)cc21	.	/	/	/	/	.
Cc1ccc(C(=O)NC(=S)NCC2CCCO2)cc1 (stereo not given)	16.9µM	.	2.82µM	?	?	14.1µM
Cc1nc(-c2ccc(C(=O)Nc3cc(S(N)(=O)=O)ccc3C)cc2)cs1	?	/	.	.	.	/
CCOC(=O)c1ccccc1NC(=O)CN(c1ccccc1OC)S(=O)(=O)c1ccc(C)cc1	.	/	/	/	/	/
O=C(NCc1ccc(Cl)cc1)c1cnc2sc(N3CCOCC3)nn2c1=O	.	/	/	/	/	/
Cc1nc2sc(C(N)=O)c(N)c2c2c1CCCC2	12µM	/	?	.	.	/
CCOC(=O)c1cc2c(nc1N)CC(C)(C)OC2	?	.	.	.	.	.
CCCSc1nc(N)nc(-c2cccs2)c1C#N	21µM	.	.	.	.	.
SMILES	FLuc modulator	KinaseGlo FLuc	NPC1 promoter act	ELG1 genotoxic	Rab9 promoter act	SMN2 splice enh
Cc1cc(O)c(C(=O)Nc2cccc(Cl)c2)c(=O)n1C	3.38µM	/	2.24µM	10.3µM	2.51µM	/
CC(=O)Nc1ccc(CN2CCCCCCC2)cc1	.	.	.	.	.	.
CCOc1ccc(CNc2nc3ccccc3n2C)cc1	12µM	/	3.2µM	?	2µM	/
CCn1cc(C(=O)NCCc2ccccc2)c(=O)c2cc(S(=O)(=O)N(C)C3CCCCC3)ccc21	.	/	/	/	/	.
COC(=O)c1c(-c2ccc(OC)cc2)sc2cc3c(cc12)OCO3	9.53µM	/	?	?	.	/
COCCN(CCOC)c1nc(C)nc2c1nc(-c1ccccc1)n2CC1CCN(C)CC1	/	.	/	/	/	.
CC(=O)c1cccc(NC(=O)CSc2ccc(-c3sc(C)nc3C)nn2)c1	13.5µM	/	.	.	.	/
O=C(NCC1CCCO1)c1ccc(/C=N/O)nc1 (stereo not given)	.	.	.	.	.	.
Cc1ccc2nc(C3CCCCC3)[nH]c2c1	9.5µM	/	1.8µM	?	2.8µM	/
C=CCNC(=O)C1CCN(c2nc(C)cc(-c3ccccc3)n2)CC1	19µM	.	3.5µM	?	3.5µM	8.9µM
COC(=O)c1ccc(C(=O)OC)c(NC(=O)c2c(-c3ccccc3)c(-c3ccccc3)nn(C)c2=O)c1	.	/	/	/	/	.
Cc1ccc(-n2[nH]c(=O)c(-c3ccccn3)c2C)cc1	0.3µM	.	?	?	0.45µM	/
N#C/C(=C\c1ccc(Cl)cc1)c1nc(-c2cc3c(ccc4ccccc43)oc2=O)cs1	.	/	/	/	/	.
COc1ccc2c(c1OC)C(=O)N(c1ccc(C)cc1)C2	3µM	/	1.1µM	18µM	0.71µM	/
Cn1cccc1/C=N/n1c(-c2ccccc2)n[nH]c1=S	.	.	.	.	.	.
Brc1ccc(C=Nc2ccc3c(c2)OCCOCCOCCO3)s1	10.7µM	.	.	.	.	.
COC(=O)[C@@]1(Cc2ccc(OC)cc2)[C@H]2c3cc(C(=O)N(C)C)n(CCc4c[nH]c5ccc(O)cc45)c3C[C@H]2CN1C(=O)c1ccccc1	/	.	/	/	/	.
Cc1ccc(-c2csc(=Nc3ccc(F)cc3)n2Cc2ccc3c(c2)OCO3)cc1C	.	/	/	/	/	.
CC[N+](CC)(CC)CC[C@](O)(c1ccccc1)C1CCCCC1	/	.	/	/	/	.
CCc1ccccc1NC(=O)COC(=O)c1cccs1	.	/	.	.	.	/
Cn1cnc(S(=O)(=O)N2CCC(C(=O)Nc3ccc(Cl)c(C(F)(F)F)c3)CC2)c1	.	/	/	/	/	/
C=CCN1c2ccccc2[C@]23C[C@@H](C(=O)OC)N(S(=O)(=O)c4cccs4)C2=NC(C(=O)OC)=C(C(=O)OC)[C@H]13	/	.[7.66 µM]	/	/	/	.[9.22 µM]
Nn1c(SCC(=O)Nc2ccc3c(c2)OCCO3)nncc1=O	21µM	/	.	.	.	/
O=C(N/N=C/c1ccoc1)c1ccc(Br)cc1	15µM	/	.	.	.	/
O=C(O)c1cc(NN=C2CCN(Cc3ccccc3)CC2)ccc1Cl	?	/	4µM	?	2.8µM	/
COc1cccc(NC(=O)c2nnn(Cc3ccc(OC)c(Br)c3)c2N)c1	.	/	/	/	/	.
CC1=N[C@@](C)(COC(=O)[C@]2(C)N[C@](C)(CO)CO2)COC1=O	/	.[7.66 µM]	/	/	/	.[9.22 µM]
Cc1ccc(NC(=O)c2cccc(OCc3c(C)noc3C)c2)cc1	24µM	.	.	.	.	.
CC(C)(C)c1cc(NC(=O)c2cccc([N+](=O)[O-])c2)no1	?	.	2.24µM	?	1.41µM	2.82µM
C/C(=N\Nc1ncc(Cl)cc1Cl)c1ccccn1	0.17µM	?	.	?	.	.
